# ATXN viability: viability counter-screen for ATXN expression inhibitors | S2 cells (HEK-293 line with an ATXN2-luciferase reporter) viability, CellTiter-Fluor protease fluorescence, 24 h | Potency, µM (highest dose often 56.7 µM), usual class: cytotoxic | 400,000 tested, 0.49% active | AID 651635; note: nearly all actives have a fitted effect of over 40% in size
# ATXN2 expr inh: ATXN2 expression inhibition. Potency, µM (top dose mostly 57 µM), without a hit: at the top dose activity change, negative = inhibition, usual class: inhibitors. HEK-293 ATXN2-luciferase reporter, luminescence, 24 h. 360,000 tested, 0.72% active; note: % is set by controls: 0 for no effect and ±100 for the full control effect; nearly all actives have a fitted effect of over 55% in size
#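 ATXN2-luciferase reporter cells (luciferase flanked by upstream and downstream ATXN2 gene portions) were treated 24 h at 37 °C with compounds at up to 57 uM. SteadyGlo luminescence gave expression; GF-AFC fluorescence gave viability.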
# KB-3-1 tox: kills parental KB-3-1 adenocarcinoma cells; KB-3-1 viability, CellTiter-Glo ATP luminescence, 72 h; Potency, µM (highest dose often 46.1 µM), actives largely listed as cytotoxic; 400,000 tested, 1.4% active; note: % is set by controls: 0 for no effect and ±100 for the full control effect; nearly all actives have a fitted effect of over 60% in size
#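 KB-3-1 cells, DMEM (no phenol red) + 10% FBS; compound by pin transfer, 72 h, 37 °C. Readout: CellTiter-Glo luminescence after 10 min. Data normalized, curve-fitted.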
# KB-V1 cytotox: kills drug-selected multidrug resistant KB-V1 cells; KB-V1 MDR cells viability, CellTiter-Glo, 72 h; 400,000 tested, 3.4% active; Potency, µM (titrated, usually from 46.1 µM), actives largely listed as cytotoxic; note: % is set by controls: 0 for no effect and ±100 for the full control effect; nearly all actives have a fitted effect of over 60% in size
#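 KB-V1 cells (P-gp-expressing MDR subline of KB-3-1) in phenol-red-free DMEM with 10% FBS were exposed to library compounds over a concentration series for 72 h at 37 degrees C. Viability read by CellTiter-Glo luminescence; concentration-effect curves fitted after normalization.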
# HT1080NT lethal: kills 2HG-producing HT-1080-NT fibrosarcoma cells; 360,000 tested, 1.6% active; Potency, µM (highest dose often 46.1 µM), for the others: at the highest dose activity, negative = less viability, hits mostly cytotoxic; HT-1080-NT fibrosarcoma viability, CellTiter-Glo ATP luminescence, 48 h;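 note: NT is the 2HG producing partner of a matched IDH1 knockdown line; 0% = DMSO-treated cells and -100% = media-only wells without cells; nearly all actives have a fitted effect of over 55% in size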
#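 Viability by CellTiter-Glo luminescence after 48 h compound exposure at 37C of HT-1080-NT cells (750/well, RPMI, 5% FBS). % activity scaled between DMSO wells and medium-only wells, then curve-fitted and categorized by curve class.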
# HT1080 IDH1KD tx: toxicity to HT-1080 IDH1 knockdown cells (counter line); Potency, µM (top dose mostly 46.1 µM), for inactives: at the top dose activity, negative = toxicity, hits mostly cytotoxic; HT-1080 IDH1 knockdown viability, ATP luminescence, 48 h; AID 686971; 360,000 tested, 2% active;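 note: 0% = DMSO wells and -100% = cell-free medium wells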
#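 Cytotoxicity counter-line: IDH1KD HT-1080, 48 h, CellTiter-Glo. Curves classed by r2, magnitude and activity.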
# Active calls of the source: *; i = inactive; u = inconclusive; x = no result shown; ! = not active in a repeat. The list is not random: actives were taken first. Their share in the collection is about 6.2%. Calls come from the whole dose curve; as a rule, active = well fitted curve in the direction sought with a large enough effect; inconclusive = small, poorly fitted or top-dose-only effect, or another doubt; inactive = no such curve, though single readings can be large; an effect the other way counts as inactive or inconclusive. Potency is the fitted concentration of half-maximal effect.
SMILES,ATXN viability,ATXN2 expr inh,KB-3-1 tox,KB-V1 cytotox,HT1080NT lethal,HT1080 IDH1KD tx
COc1ccc2nc(SCC(=O)N3CCCCC3)c(C#N)cc2c1,i,38%,i,i,-2%,-1%
CN(C)c1cccc(-c2nc(N3CCC(C(N)=O)CC3)ncc2F)c1,x,x,i,i,x,x
CCCc1ncc(C(=O)O)s1,i,13%,x,x,x,x
COc1ccc(C(=O)/C(C#N)=N/Nc2ccccc2[N+](=O)[O-])cc1,u,-9%,u,i,2.6µM*,2.3µM*
O=C(c1cccc(S(=O)(=O)N2CCN(c3ccc(F)cc3)CC2)c1)N1CCCC(C(F)(F)F)C1 (stereo unspecified),i,u,u,u,16µM*,u
ClC(Cl)(Cl)c1nc2ccccc2n2nncc12,u,13µM*,u,i,6.5µM*,7.3µM*
CCC1CCCCN1CCCNC(=O)c1c(C)oc2ncn(CC(C)C)c(=O)c12 (stereo unspecified),i,-3%,i,i,x,x
COc1ccc(S(=O)(=O)NCc2ccccn2)cc1NC(=O)c1ccccc1C,i,-16%,15µM*,u,u,u
CCOc1ccc(S(=O)(=O)Nc2cc(C)ccn2)c2ccccc12,i,-12%,u,18µM*,2%,-6%
COC(=O)c1[nH]c2c(c1C)C(=O)CC(c1cccs1)C2 (stereo unspecified),i,4%,u,2.1µM*,1µM*,1µM*
CC(=O)Nc1ccc(NC(=O)C2Cc3c(-c4ccc(Cl)cc4)ccnc3O2)cc1 (stereo unspecified),i,-1%,i,i,u,-6%
Cc1cc(Cl)c(OCCN2C(=O)NC(C)(C)C2=O)c(Br)c1,x,x,i,i,-3%,-7%
CCN(c1ccccc1)S(=O)(=O)c1ccc(Cl)c(NC(=O)CN(C)Cc2cccc(F)c2)c1,i,-12%,u,16µM*,-1%,-15%
N#C/C(=C(/O)c1cccc(F)c1)c1nc2ccccc2s1,i,x,5.8µM*,2.9µM*,-2%,-2%
Cn1c(=N)n(CC(=O)c2ccc(Br)cc2)c2ccccc21,u,6%,u,i,u,23µM*
Cc1nc(C)n(CC(=O)NCC2Cc3cc(-c4ccsc4)cc(Cl)c3O2)n1 (stereo unspecified),i,x,x,x,x,x
COc1cccc(OC)c1CN1CCC2(CCC(CNC(=O)c3ccccc3)O2)CC1 (stereo unspecified),i,x,x,x,x,x
COc1ccc(F)cc1S(=O)(=O)Nc1ccc2c(c1)CCCN2C(=O)c1cccs1,i,-17%,i,i,x,x
CN(C)CCCN(C(=O)c1ccc2ccccc2c1)c1nc2cc3c(cc2s1)OCO3,32µM*,25µM*,i,i,u,u
CC1Cc2ccccc2N1C(=S)NC(=O)c1cccc(Br)c1 (stereo unspecified),u,u,u,u,-8%,-2%
O=C(CSc1nnc(CNC(=O)C23CC4CC(CC(C4)C2)C3)n1-c1ccc(F)cc1)Nc1ccccc1,i,14%,i,u,-21%,-27%
Cc1ccc(O)c(-c2cc(-c3ccccc3F)[nH]n2)c1,u,39%,u,i,23µM*,21µM*
CC(SC(C)C(=O)NN=Cc1cccc(F)c1)C(=O)NN=Cc1cccc(F)c1 (stereo unspecified),i,-27%,i,i,8%,1%
CCN(CC(=O)Nc1cc(C)on1)CC(=O)Nc1ccccc1C(F)(F)F,i,-14%,i,18µM*,-5%,-10%
C1=C/C(=C2/C=Cc3ccccc32)c2ccccc2N1,x,x,4.6µM*,2.3µM*,x,x
SMILES,ATXN viability,ATXN2 expr inh,KB-3-1 tox,KB-V1 cytotox,HT1080NT lethal,HT1080 IDH1KD tx
O=[N+]([O-])c1ccc(Oc2ccc(S(=O)(=O)Nc3ccccc3)cc2)cc1,i,-14%,u,i,u,u
COc1ccc(OCC(=O)Nc2ccccc2N2CCCCC2)cc1,i,-26%,u,i,3.3µM*,4.1µM*
Cc1cc(Br)cn2c(Cc3cccc(F)c3)c(-c3ccc(F)cc3)nc12,i,2%,16µM*,i,u,-16%
COc1cc(CNn2c(C)n[nH]c2=S)cc(Cl)c1OCc1ccc(F)cc1,i,-16%,i,u,0%,14%
Cc1ccc(NC(=O)CN2C(=O)CCc3cc(S(=O)(=O)N4CCCCC4)ccc32)cc1N(C)C,i,-17%,u,u,x,x
CCOC(=O)/C(=N\Nc1cccc(C(F)(F)F)c1)N1CCOCC1,i,12%,i,i,0%,-2%
CCOc1ccc(NC(=O)Nc2cc(C)ccc2F)cc1,i,75%,i,13µM*,u,u
CCc1cc2c(=O)c(-c3cnn(-c4ccccc4)c3)c(C)oc2cc1OCC(=O)Nc1ccc(F)c(F)c1,i,-5%,i,u,7%,13%
O=C1CC(N(CCc2ccccc2)C(=S)Nc2ccccc2)C(=O)N1c1ccc(Br)cc1 (stereo unspecified),u,u,u,u,16µM*,u
COc1cccc(-c2ncn(CCc3ccccc3OC)c2C(C)C)c1,11µM*,u,u,12µM*,13µM*,15µM*
O=C1NC[C@H](c2ccccc2)OC(=O)[C@H](Cc2ccc(F)cc2)C/C=C\C[C@H]1CC(=O)N(CCO)Cc1ccccc1,u,32µM*,u,u,u,u
CCOc1c(Cl)cc(CNc2ccc3[nH]c(=O)[nH]c3c2)cc1OC,u,-28%,i,i,x,x
COc1ccc(S[C@@H](CCN2CC[C@H](NC(=O)OCc3ccccc3)CCC2=O)c2ccccc2)cc1,u,-32%,13µM*!,u,u,u
CC(C)c1ccc2[nH]c3c(c2c1)CCCC3=O,i,-12%,i,13µM*,21µM*,u
O=C(Nc1ccc(Br)cc1)c1cc(S(=O)(=O)NC2CCCC2)ccc1F,u,u,21µM*,u,x,x
O=C(COC(=O)c1ccccc1)Nc1cccc(S(=O)(=O)NC2=NCCCCC2)c1,i,5%,i,i,u,21%
CCOC(=O)Nc1sc(C)nc1-c1ccccc1,i,25%,i,u,3%,8%
